Laboratory results as given in ChEMBL document CHEMBL3988442, “University of Dundee, Small-Polar-MMV Screening Library” (2021).
Screen size: about 48,000 compounds; about 13,000 (27%) showed an effect of 50% or more. Some of the results follow.

Tested on: Wolbachia pipientis
Test: Anti-Wolbachia Cell-Based Screen
Assay type: functional
Set-up: scale not given: in the data most compounds retested in dose-response had high values
Conditions: 5 µM

| SMILES | Percent Effect |
| --- | --- |
| CC(=O)N(CCc1ccccc1)CC(=O)NC(C)(C)C#N | -33.05% |
| Cn1[nH]c(C2CC2)c(-c2ccc3c(c2)OCO3)c1=N | -0.9629% |
| Cc1ccc(S(=O)(=O)NCC2(O)CCOc3ccccc32)s1 (stereo not given) | 0.721% |
| CNS(=O)(=O)CC(=O)N(Cc1ccsc1)c1ccccc1 | 7.339% |
| Cc1cccc(C(C)(C)CNC(=O)CN(C)c2cnccn2)c1 | 2.301% |
| c1cnn(CC2CN(Cc3noc(C4CC4)n3)CCO2)c1 (stereo not given) | -0.1842% |
| CN1CCC(N2CCCC(C(=O)N3Cc4ccccc4C3)C2)CC1 (stereo not given) | 88.48% |
| CS(=O)(=O)N1CCc2ccc(=O)n(CC3CCOCC3)c2CC1 | -13.75% |
| OC[C@H]1CN(Cc2c(Cl)cncc2Cl)C[C@H]1CN1CCCC1 | -2.945% |
| O=C(c1cccnc1)N1CCC(c2nc(O)cc(-c3ccncc3)n2)C1 (stereo not given) | 89.59% |
| CCS(=O)(=O)N1CC[C@@H]2[C@@H](CCC(=O)N2CCc2ccccc2)C1 | -12.22% |
| Cc1cc(=O)n(CC(=O)NCC2CCCO2)c(-c2cccc(Cl)c2)n1 (stereo not given) | 14.67% |
| CNC(=O)c1cc2c(nc1N(C)C)CCN(C)CC2.O=C(O)C(F)(F)F.O=C(O)C(F)(F)F | 0.7225% |
| COc1cnc(N2CCCC(c3ncc[nH]3)C2)nc1 (stereo not given) | -2.958% |
| CCN1C[C@H]2CCN(c3ncccn3)CC[C@H]2S1(=O)=O | 3.931% |
| CCCS(=O)(=O)N1CCN(c2cc(-n3cnc(C)c3C)nc(C)n2)CC1 | 2.706% |
| CN1CC2(CCN(C(=O)Cn3ncc4ccccc4c3=O)CC2)OC1=O | 95.4% |
| CSc1cccc(CN(C)C(=O)CN2CCN(c3ncccn3)CC2)c1 | -6.038% |
| NCCc1nc(N(Cc2cncs2)C2CC2)c2ccccc2n1 | -5.048% |
| CN(C)C(=O)Cc1ccccc1NCc1cccc(F)c1F | -19.09% |
| O=C(c1cccc(S(=O)(=O)NCCCc2ccco2)c1)N1CCOCC1 | 28.12% |
| CS(=O)(=O)NCCCN1CCCC1Cc1ccccc1 (stereo not given) | -4.416% |
| Cc1ccc(N2CCCC(NCc3c(C)noc3C)C2)nn1 (stereo not given) | 115% |
| CCn1nc(C)cc1C(=O)NCc1nc(C)cc(C)n1 | -9.292% |
| O=C(NCCNc1ccc(C(F)(F)F)cn1)c1ccc(Cl)cc1F | 105.2% |
| CCc1c(C)[nH]c(C(C)(N)CC)nc1=O.Cl (stereo not given) | 22.39% |
| CN(Cc1ccoc1)c1ccc(-c2nccn2C)nn1 | -4.933% |
| CC1COCCN1Cc1nc(C(C)(C)C)no1 (stereo not given) | 110.8% |

| SMILES | Percent Effect |
| --- | --- |
| NC(=O)C1CCN(C(=O)c2cc(S(=O)(=O)N3CCCC3)cs2)CC1 | 4.91% |
| CCC(C)NS(=O)(=O)c1ccc(/C=C\c2onc(C)c2NC(C)=O)cc1 (stereo not given) | 102.8% |
| Cc1cc(C2CCCN2C(=O)NCc2cccnc2)on1 (stereo not given) | -8.527% |
| CC(C)N1CCC(CC(=O)NC(C(=O)O)c2cc(F)ccc2F)CC1 (stereo not given) | 9.298% |
| Cc1n[nH]c(C)c1-c1cc(-c2ccc[nH]2)nc(N)c1C#N | 119.5% |
| CC(=O)N1CCN(CCNc2snc(Cl)c2C#N)CC1 | 4.799% |
| Cc1nc(C)n(CC2CN(Cc3cccc4c3OCCO4)CCO2)n1 (stereo not given) | -0.04658% |
| O=S1(=O)N=C(SCc2ccc(Cl)cc2)Nc2ccc(F)cc21 | 26.5% |
| Cc1nnc(N2C[C@H](C(=O)NCC3CC3)[C@@H]3CCO[C@@H]3C2)s1.O=C(O)C(F)(F)F | 0.08379% |
| CC(C)N1CC(C(=O)NCc2ccc(S(=O)(=O)N(C)C)cc2)CC1=O (stereo not given) | 136.1% |
| CC(NC(=O)c1ccoc1)c1ccc2c(c1)CCC(=O)N2 (stereo not given) | 97.13% |
| CN(Cc1cccnc1)[C@@H]1CN(C(=O)c2ccno2)[C@@H]2CCCO[C@H]12.O=C(O)C(F)(F)F.O=C(O)C(F)(F)F | 103.3% |
| CCOCCCNC(=O)C1(C)CCC(=O)N1Cc1ccccc1F (stereo not given) | 119.7% |
| CCn1cc(CN2CCc3nc(N4CCOCC4)nc(O)c3CC2)cn1 | -4.464% |
| Cc1nccc(C2CN(Cc3ccc(-c4ccccc4C(=O)O)o3)C2)n1 | 137.2% |
| Cn1ccnc1C(=O)NC[C@@H]1OC[C@H]2CN(S(C)(=O)=O)CC[C@H]21 | -19.48% |
| CCNS(=O)(=O)c1ccc(C)c(C(=O)N(C)Cc2ccco2)c1 | -0.5279% |
| c1nc2c(c(N3CCOCC3)n1)CCNCC2 | 91.19% |
| NC(=O)[C@@H]1Cc2ccccc2CN1S(=O)(=O)N1CCCCCC1 | 103% |
| Cc1cc(=O)[nH]c(SC(C)C(=O)N2CCC(c3ncc[nH]3)CC2)n1 (stereo not given) | -1.396% |
| CC(C)C(NC(=O)Nc1ccccn1)c1cccs1 (stereo not given) | 56.05% |
| CC(NC(=O)Nc1ccc(OC2CCCC2)cc1)c1nc[nH]n1 (stereo not given) | 4.793% |
| NC(=O)Cn1cc(NC(=O)N2CCCC2)cn1 | -13.27% |
| C=C(C)COc1ccccc1CNCCc1c[nH]cn1 | -1.538% |
| CCn1c(=O)c2cc(S(N)(=O)=O)ccc2n(CC)c1=O | 133.6% |
| NCCn1nc(C2CCN(Cc3ccc(Cl)c(Cl)c3)C2)c2nccnc21 (stereo not given) | 1.426% |
| COCCN(Cc1ccc(F)cc1Cl)C(=O)c1ccccn1 | -0.554% |
